Data reported in PubChem BioAssay AID1645853 (Buhrlage Lab, Dana-Farber Cancer Institute and Novartis …, 2021).
Among all 47,000 compounds or so, about 2,000 (4.3%) were called active. Rule as the data show it: active = inhibition above about 30%; inactive = the rest. The sample as a whole holds a higher share of actives than the screen did.

Target: Ubiquitin carboxyl-terminal hydrolase 8 (Homo sapiens) (UniProt P40818)
Assay: blocks human USP8 ubiquitin-rhodamine cleavage (AID 1645853)
Details: purified USP8, Ub-rhodamine cleavage fluorescence, 30 min; at 20 µM; stronger effect = higher value

Sequence of Ubiquitin carboxyl-terminal hydrolase 8 (Homo sapiens) (P40818 whole entry, looked up): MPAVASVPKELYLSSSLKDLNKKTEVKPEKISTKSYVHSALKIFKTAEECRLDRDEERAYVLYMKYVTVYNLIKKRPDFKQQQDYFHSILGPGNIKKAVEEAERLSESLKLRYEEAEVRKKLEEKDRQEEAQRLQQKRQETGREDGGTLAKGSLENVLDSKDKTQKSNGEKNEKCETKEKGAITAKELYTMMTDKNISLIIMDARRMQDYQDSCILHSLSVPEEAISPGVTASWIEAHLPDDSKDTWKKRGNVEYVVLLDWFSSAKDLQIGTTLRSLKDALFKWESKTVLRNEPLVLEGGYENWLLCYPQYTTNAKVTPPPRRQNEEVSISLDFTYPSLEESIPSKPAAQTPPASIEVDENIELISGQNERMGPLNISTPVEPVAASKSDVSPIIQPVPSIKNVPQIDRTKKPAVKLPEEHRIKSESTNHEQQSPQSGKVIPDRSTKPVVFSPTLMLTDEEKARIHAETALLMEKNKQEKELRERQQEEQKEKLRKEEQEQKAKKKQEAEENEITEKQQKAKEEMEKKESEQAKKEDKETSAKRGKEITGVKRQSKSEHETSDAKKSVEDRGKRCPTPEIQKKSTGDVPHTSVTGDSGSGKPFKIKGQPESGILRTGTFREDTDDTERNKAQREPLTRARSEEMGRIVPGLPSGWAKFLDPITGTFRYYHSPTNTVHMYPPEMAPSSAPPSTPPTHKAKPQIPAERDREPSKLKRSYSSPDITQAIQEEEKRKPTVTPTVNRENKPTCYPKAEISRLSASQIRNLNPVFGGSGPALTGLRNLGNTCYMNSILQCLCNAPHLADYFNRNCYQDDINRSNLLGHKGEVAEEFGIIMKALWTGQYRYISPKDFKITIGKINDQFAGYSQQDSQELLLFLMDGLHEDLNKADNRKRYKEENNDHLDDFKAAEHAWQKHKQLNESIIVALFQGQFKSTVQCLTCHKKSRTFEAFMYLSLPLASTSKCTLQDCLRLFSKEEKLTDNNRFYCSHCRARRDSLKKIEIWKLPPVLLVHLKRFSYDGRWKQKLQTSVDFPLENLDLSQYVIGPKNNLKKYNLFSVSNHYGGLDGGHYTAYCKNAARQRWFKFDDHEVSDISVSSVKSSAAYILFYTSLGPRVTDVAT

inhibition, active:
O=C(CN1CCN(CC(=O)Nc2ccc3c(c2)OCO3)CC1)Nc1ccc(F)cc1 38.1%
CC(Nc1nnc(Cc2ccccc2)c(=O)[nH]1)c1ccccc1 (stereo unspecified) 85.5%
Nc1ccc(C(=O)OCC(=O)NC2CCCc3ccccc32)cc1[N+](=O)[O-] (stereo unspecified) 50.4%
Cc1ccc(CNC(=O)CCCn2c(=O)c3sccc3n(CC(=O)OCc3ccccc3)c2=O)cc1 63.4%
c1coc(CNc2nc(Nc3cccc4ccccc34)nc3ccccc23)c1 35.8%
CCCN1CCN(c2ccc(C(=O)O)cc2NS(=O)(=O)c2cc(F)ccc2F)CC1 84.9%
C#CCOc1ccc2ccccc2c1CN1CCc2ccccc2C1 41.1%
Cc1ccc(CC(=O)Nc2nnc(C3CC(=O)N(c4ccc(C)c(C)c4)C3)s2)cc1 (stereo unspecified) 35.8%
COc1cccc(CNC(=O)c2nnn(CC(=O)Nc3cc(C)ccc3C)c2N)c1 67.9%
O=C(Cc1c(Cl)cccc1Cl)NCc1cccc(C(F)(F)F)c1 49.9%
Oc1cccc2nc3c(O)cccc3nc12 94.4%

inhibition, inactive:
Cc1cccc(N2CCN(S(=O)(=O)c3c[nH]c(-c4nnc(C)o4)c3)CC2C)c1 (stereo unspecified) 12.2%
O=C(CCCn1c(=O)c2ccccc2n(Cc2ccccc2F)c1=O)NC1CCCC1 5.2%
CC1=C(C(=O)Nc2ccccc2)C(c2cccs2)n2ncnc2N1 (stereo unspecified) -32.6%
O=C(Cc1cccc(F)c1)NC1(c2nc(C3CC3)no2)CCCCC1 5.33%
COc1cccc(CNS(=O)(=O)c2cc(-c3cc(C)no3)ccc2OC)c1 -16.2%
CC(C)=CCC(O)C1=CC(=O)c2c(O)ccc(O)c2C1=O (stereo unspecified) -234%
Cc1cc(NC(C)C)n2ncc(-c3ccc(Cl)cc3)c2n1 -13.7%
C=C1CCC2[C@](C)(CCC[C@]2(C)C(=O)OC)[C@H]1CCc1ccoc1CNCC(=O)O (stereo partly specified) -5.45%
CCC1=N[C@@]2(CC[C@@H]3CN(C(=O)Nc4ccc(CC)cc4)C[C@@H]32)C(=O)N1C -21.1%
CCc1ccc(S(=O)(=O)NCC(O)COc2ccc(OC)cc2)cc1 (stereo unspecified) -1.1%
O=C(Cc1cccc(C(F)(F)F)c1)Nc1cccn2ncnc12 2.29%
CCC(Oc1ccccc1)C(=O)NCc1ccc2c(c1)OCO2 (stereo unspecified) -79.7%
COCCn1c(=O)[nH]c2cc(C(=O)NCc3ccc(Cl)cc3)ccc2c1=O -1.21%
COc1cc2c(cc1OC)C(c1cccs1)N(C(=O)c1ccc3n[nH]nc3c1)CC2 (stereo unspecified) 6.71%
Cc1nn(C)c(C)c1CNC(=O)c1cc2cn(C3CCCC3)cc2s1 -141%
O=C(Nc1c2c(nn1-c1cccc(Cl)c1)CS(=O)(=O)C2)c1cccs1 9.3%
O=C1NC2(COC3(CCN(Cc4cccnc4)CC3)C2)Nc2ccc(Cl)cc21 (stereo unspecified) -202%
CCOc1ccccc1C(=O)NCC(c1ccco1)N1CCCC1 (stereo unspecified) 23.5%
Cc1ccc(-c2nnc(CCC(=O)O)o2)cc1 3.95%
c1cc(CNCc2ccc3c(c2)OCO3)ccn1 11%
CCOC(=O)c1c(NC(=O)c2ccco2)sc(Cc2ccc3c(c2)OCO3)c1C 20.7%
O=C(CCOc1ccccc1F)Nc1ccc2c(c1)OCO2 7.17%
Cc1nc(C2CCCN2C(=O)c2ccc(OCC3CC3)nc2)no1 (stereo unspecified) 5.37%
CCOC(=O)c1cc2c(ccn2-c2ccc(F)cc2)n1Cc1ncc(C)c(OC)c1C 3.2%
COc1ccc(-c2nc(-c3cccs3)no2)cc1OC -15.4%
CCc1ccc(S(=O)(=O)N2CCN=C2N2CCCCC2)cc1 -0.222%
N#Cc1cccc(S(=O)(=O)N2CCC3(CC2)OC(=O)Nc2ccccc23)c1 10.6%
COc1ccc(-c2nc(-c3nnn(Cc4cccc(F)c4)c3C)no2)cc1 0.245%
O=C(NCc1ccc2c(c1)OCO2)C1=CCN(Cc2ccccc2)CC1 -26.8%
CC(C)NS(=O)(=O)c1ccc(NC(=O)c2cccnc2)cc1 4.16%
Cc1ccc(-c2cc(C(F)F)n3ncc(C(=O)NCC(C)C)c3n2)cc1 25.9%
CNC(=O)C1(C)CN(C(=O)c2ccc3[nH]c(C)c(C)c3c2)CCO1 (stereo unspecified) -61.8%
O=C(Cc1ccc(F)cc1)Nc1ccccc1Cc1ccccc1 19.3%
Nc1cccc(C(=O)CC2(O)C(=O)N(CCc3ccccc3)c3ccccc32)c1 (stereo unspecified) -96.8%
NC(=O)c1ccc(CN2CCC3(CC2)CC3c2nc(-c3cccc(Cl)c3)no2)cc1 (stereo unspecified) -39.4%
CCCCCn1c(=O)c2sccc2n2c(CCC(=O)NC3CC3)nnc12 5.66%
CC(=O)NC(Cc1cccc(C)c1)C(=O)NC1CCN(C(=O)c2cccc(C)c2)CC1 (stereo unspecified) -1.31%
COc1ccccc1CNC(=O)c1ccc(-n2nc(C)c3c2CCCC3=O)cc1 1.29%
COc1cc(C(=O)N(c2ccccn2)C2CCCCC2)cc(OC)c1OC -3.54%
O=C(O)c1ccc2c(=O)n3c(nc2c1)/C(=C/c1cccc(C(F)(F)F)c1)CC3 14.9%
Cc1cc(NC(=O)COC(=O)c2cccc(C)c2O)ccc1Br 0.58%
COc1ccccc1C(=O)Nc1cccc(Oc2ccccc2)c1 11.4%
O=C(CCc1nnc2ccc(N3CCCC3)nn12)NCc1ccc(F)cc1 29.2%
O=C(c1cnn(-c2ccc(Cl)cc2)n1)c1cccs1 2.7%
O=C(Nc1cc(Cl)ccc1F)c1cnc(-c2ccccc2)nc1-c1ccncc1 -14%
